Measured values: PubChem BioAssay (Tox21)
Inconclusive results are not listed. Unmarked numbers belong to inactive results. The source made the active and inactive calls. The call rests on the fitted dose curve; in most records, active means well fitted activation curve with a large enough effect in the repeat runs; inconclusive means weak or mixed curves; inactive means flat fitted curve, though single readings scatter.

Test: A CellTox Green Cytotoxicity Assay to monitor cytotoxicity in HepG2 cells - 32 hour (AID 1224883); further: nearly all actives have a fitted effect of over 50% in size
Conditions: CellTox Green fluorescence; series mostly up to 76.8 µM; cytotoxicity increase: at the top concentration
Excerpt: National Center for Advancing Translational Sciences [NCATS]
NIH Chemical Genomics Center [NCGC]
U.S. Environmental Protection Agency [EPA]
National Institutes of Environmental Health Sciences [NIEHS]
National Toxicology Program [NTP]
Cell-based models are critical for drug discovery. Determining the natural cytotoxic effects resulting from test compounds is an essential research activity. A CellTox Green Cytotoxicity Assay to monitor cytotoxicity in real time of continues cell culture during 40 hours of the compound treatment was used to screen Tox21 10K library compounds in HepG2 cells. CellTox Green Cytotoxicity Assay is a nonlytic, homogeneous, biofluorescent method to measure cytotoxicity in cell culture after experimental manipulation. The assay system uses a proprietary asymmetric cyanine dye that is excluded from viable cells but preferentially stains the dead cell's DNA. […] Viable cells produce no appreciable increases in fluorescence. Therefore, the fluorescence signal produced by the binding interaction with dead cell DNA is proportional to cytotoxicity.
The mixture of HepG2 cell suspension and reagents were dispensed at 600cells/6 ul/well in 1536-well tissue culture treated black solid bottom plates using a Multidrop dispenser. After the assay plates were incubated at a 37 C/5% CO2 incubator for 5 hours, 23 nL of compounds dissolved in DMSO, positive and negative controls was transferred to the assay plate by a pintool work station. The plates were incubated at 37 C for 40 hours. The fluorescence intensity were measured at 0h, 8h, 16h, 24h, 32h and 40h time points using ViewLux plate reader during compound treatment.
On the % scale 0 is the no-effect control and ±100 the full control effect; potency means the concentration at half of the fitted maximal effect.

| SMILES | cytotoxicity increase | Potency |
| --- | --- | --- |
| CCN(CC)c1ccc(C(=C2C=CC(=[N+](CC)CC)C=C2)c2cc(S(=O)(=O)O)ccc2S(=O)(=O)[O-])cc1 | -18.1% [at 35.3 µM] | – |
| Cc1oc(-c2ccccc2)nc1CCOc1cccc2c1ccn2CCC(=O)O | -0.275% | – |
| Cc1cc(C(=O)O)ccc1[N+](=O)[O-] | 4.95% | – |
| O=C(c1ccc(F)cc1)C1CCN(CCn2c(=S)[nH]c3ccccc3c2=O)CC1 | 17.2% [at 35.3 µM] | – |
| COc1ccnc(CS(=O)c2nc3ccc(OC(F)F)cc3[nH]2)c1OC (stereo not given) | -14.2% [at 35.3 µM] | – |
| NC(N)=NCCC[C@H](N)C(=O)O | -4.17% [at 6.97 µM] | – |
| CCOc1ccc(N)c([N+](=O)[O-])c1 | 4.86% | – |
| CCOC(=O)Cc1cccc2ccccc12 | – | 21.9 µM (active) |
| CCCCCCCCCc1ccc(OCCOCCO)cc1 | – | 20.5 µM (active) |
| NS(=O)(=O)c1ccc(N2CCCCS2(=O)=O)cc1 | -0.382% [at 35.3 µM] | – |
| NC(=O)C(c1ccccc1)(c1ccccc1)[C@@H]1CCN(CCc2ccc3c(c2)CCO3)C1 | – | 23.9 µM (active) |
| CCOC(=O)COC(=O)c1cc(Oc2ccc(C(F)(F)F)cc2Cl)ccc1[N+](=O)[O-] | -9.73% | – |
| c1ccc(-c2ccccn2)nc1 | -12.6% | – |
| CC(C)Cc1ccc(C(C)C(=O)OCc2ccccn2)cc1 (stereo not given) | 11.1% [at 35.3 µM] | – |
| O=C(O)c1ccccc1Cl | -8.52% | – |
| OC[C@H]1O[C@@H](OCCc2ccc(O)cc2)[C@H](O)[C@@H](O)[C@@H]1O | -9.11% [at 35.3 µM] | – |
| Nc1ccc([N+](=O)[O-])c(C(F)(F)F)c1 | -12.7% [at 35.3 µM] | – |
| Cc1ncc(CO)c(C=O)c1O | 0.408% [at 35.3 µM] | – |
| CCCCCCCCO[C@@H]1O[C@H](CO)[C@@H](O)[C@H](O)[C@H]1O | -0.757% | – |
| O=C(O)C1(C(=O)O)CCC1.[NH2-].[NH2-].[Pt+2] | -58.5% [at 35.3 µM] | – |

| SMILES | cytotoxicity increase | Potency |
| --- | --- | --- |
| CC(C)CC(=O)C1C(=O)c2ccccc2C1=O | 13% | – |
| CC1=CC[C@H](C(C)C)C=C1 | 22.6% | – |
| C[N+]1(C)CCC(OC(=O)C(O)(c2ccccc2)C2CCCC2)C1 (stereo not given) | 15.8% [at 35.3 µM] | – |
| CCCn1cnc2c1c(=O)n(CCCCC(C)=O)c(=O)n2C | 8.37% [at 35.3 µM] | – |
| CC(C)(CO)[N+](=O)[O-] | -5.19% | – |
| CC(CSC(=O)c1ccccc1)C(=O)N1C[C@@H](Sc2ccccc2)C[C@H]1C(=O)O (stereo not given in full) | -3.06% [at 15.8 µM] | – |
| Nc1cccc([N+](=O)[O-])c1 | 4.09% | – |
| O=P(O)(OCc1ccccc1)OCc1ccccc1 | 0.188% | – |
| CC/C=C\CCOC(=O)CC | -8.86% | – |
| CCCCC(CC)COC(=O)COc1ccc(Cl)cc1Cl (stereo not given) | 3.75% | – |
| O=C1OC(CN2CCOCC2)CN1/N=C/c1ccc([N+](=O)[O-])o1 (stereo not given) | -3.27% [at 35.3 µM] | – |
| Nc1ccccc1S(=O)(=O)c1ccccc1 | -9.71% | – |
| OCc1cc(C(O)CNCCCCCCOCCCCc2ccccc2)ccc1O (stereo not given) | – | 23.9 µM (active) |
| CCOc1ccc(O)cc1 | -16.2% | – |
| CC(C)(C)Cl | 4.35% | – |
| COc1ccc(C(=O)N2CCN(CC(=O)N3CCOCC3)CC2)cc1 | -12.8% [at 35.3 µM] | – |
| CCO[C@H](Cc1ccc(OCCc2ccc(OS(C)(=O)=O)cc2)cc1)C(=O)O | -15.7% [at 35.3 µM] | – |
| O=S(=O)(Oc1ccc(Cl)cc1)c1ccccc1 | 1.06% | – |
| CCCCC/C=C\C/C=C\CCCCCCCC(=O)NC(C)c1ccccc1 (stereo not given) | -17.4% [at 35.3 µM] | – |
| C1CCCNCCC1 | -6.2% | – |
